# Measurements as given in PubChem BioAssay (EPA / NIEHS).
# Values joined by “and” are separate entries in the source; they are usually repeats but may differ in a detail not shown here. Identical values can stand only once. Inconclusive results are not listed. More than one record can exist for a structure, and the calls need not agree. Active and inactive are the calls of the source. Rule for the calls: active = hit-call score of the fitted dose curve at least 0.9, where 1 is the maximum; inconclusive = response in the unintended direction; inactive = score below 0.9.
# How the values were obtained:
# [1] = target: rat Adrenergic, Alpha 1, Non-selective Receptor (Adra1), Adra1a (gene 29412) (UniProt P43140); assay: NVS_GPCR_rAdra1_NonSelective: NovaScreen (NVS) G Protein-Coupled Receptor Assay for rat Adrenergic, Alpha 1, Non-selective Receptor (Adra1) (AID 2283289)
# rat Adrenergic, Alpha 1, Non-selective Receptor (Adra1), Adra1a (gene 29412), sequence (P43140 whole entry, looked up): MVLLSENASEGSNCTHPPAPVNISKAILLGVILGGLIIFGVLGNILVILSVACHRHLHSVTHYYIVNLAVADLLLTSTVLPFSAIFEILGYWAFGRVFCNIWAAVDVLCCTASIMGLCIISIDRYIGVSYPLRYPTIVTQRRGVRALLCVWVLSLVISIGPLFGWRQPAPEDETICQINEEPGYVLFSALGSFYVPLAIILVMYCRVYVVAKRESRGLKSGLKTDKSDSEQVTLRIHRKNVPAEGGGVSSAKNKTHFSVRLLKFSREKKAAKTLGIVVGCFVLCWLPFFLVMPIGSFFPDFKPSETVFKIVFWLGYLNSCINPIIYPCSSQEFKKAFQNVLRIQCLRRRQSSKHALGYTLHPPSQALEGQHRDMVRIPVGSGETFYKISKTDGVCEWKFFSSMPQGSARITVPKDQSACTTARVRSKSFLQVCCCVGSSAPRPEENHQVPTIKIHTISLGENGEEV
# Summary of the method: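 Chemicals first screened in duplicate at 25 uM, then actives tested in concentration series up to 50 uM. Binding measured as displacement of radioligand from rat forebrain membrane receptors, 1 h, filtration with scintillation readout; DMSO baseline.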
# [2] = test system: rabbit Platelet Activating Factor Receptor (PAF), gene 100354046; assay: NVS_GPCR_rabPAF: NovaScreen (NVS) G Protein-Coupled Receptor Assay for rabbit Platelet Activating Factor Receptor (PAF) (AID 2283287)
# Summary of the method: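 Rabbit platelet membrane preparation; radioligand displacement read by filter-based scintillation counting 1 h after dosing, loss of signal versus DMSO. Primary screen in duplicate at 25 uM, actives followed up in concentration series.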
# [3] = target: mouse Cholecystokinin, CCK1 Receptor (CCKA), Cckar (gene 12425) (UniProt O08786); assay: NVS_GPCR_mCCKAPeripheral: NovaScreen (NVS) G Protein-Coupled Receptor Assay for mouse Cholecystokinin, CCK1 Receptor (CCKA) (AID 2283285)
# mouse Cholecystokinin, CCK1 Receptor (CCKA), Cckar (gene 12425), sequence (O08786 whole entry, looked up): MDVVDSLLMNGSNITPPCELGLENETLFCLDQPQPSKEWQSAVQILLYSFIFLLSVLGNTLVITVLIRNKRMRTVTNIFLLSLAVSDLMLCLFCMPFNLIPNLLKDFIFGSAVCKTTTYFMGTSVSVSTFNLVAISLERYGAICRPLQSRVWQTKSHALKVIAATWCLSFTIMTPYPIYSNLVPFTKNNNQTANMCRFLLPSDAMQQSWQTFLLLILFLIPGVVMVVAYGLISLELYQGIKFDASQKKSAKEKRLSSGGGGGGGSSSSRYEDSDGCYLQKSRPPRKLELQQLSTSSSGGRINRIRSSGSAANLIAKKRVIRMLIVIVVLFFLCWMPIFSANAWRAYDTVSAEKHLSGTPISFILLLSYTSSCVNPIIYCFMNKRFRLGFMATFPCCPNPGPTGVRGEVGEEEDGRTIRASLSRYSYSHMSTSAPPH
# Summary of the method: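 Chemicals were first screened in duplicate at 25 uM, with those meeting threshold (e.g., 30% inhibition) retested in singleton concentration series to 50 uM maximum. Binding of radioligand to mouse pancreatic membranes was read after 2 h by filtration and scintillation counting.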
# [4] = target: human Opioid Receptor Mu (Opiate Mu), OPRM1 (gene 4988) (UniProt P35372); assay: NVS_GPCR_hOpiate_mu: NovaScreen (NVS) G Protein-Coupled Receptor Assay for human Opioid Receptor Mu (Opiate Mu) (AID 2283290);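 note: hits lower bound tracer signal versus DMSO meaning displacement of the ligand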
# human Opioid Receptor Mu (Opiate Mu), OPRM1 (gene 4988), sequence (P35372 whole entry, looked up): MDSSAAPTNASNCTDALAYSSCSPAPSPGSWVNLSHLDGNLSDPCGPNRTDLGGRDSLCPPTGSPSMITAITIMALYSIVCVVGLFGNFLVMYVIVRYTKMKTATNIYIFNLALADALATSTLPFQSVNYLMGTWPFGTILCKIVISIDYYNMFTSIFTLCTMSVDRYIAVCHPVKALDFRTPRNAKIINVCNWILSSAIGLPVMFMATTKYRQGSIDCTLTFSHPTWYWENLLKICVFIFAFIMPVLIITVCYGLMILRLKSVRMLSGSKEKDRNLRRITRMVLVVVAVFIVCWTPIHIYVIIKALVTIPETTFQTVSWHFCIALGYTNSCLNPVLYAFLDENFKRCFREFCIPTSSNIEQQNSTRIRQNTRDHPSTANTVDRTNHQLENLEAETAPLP
# Summary of the method: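 Cell-free radioligand binding to membranes from CHO cells expressing the receptor; bound tracer measured by filter-based scintillation counting 2.5 hours after dosing. Loss of signal versus DMSO baseline reflects displacement; primary screen at 25 uM in duplicate, actives followed up in concentration series.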
# [5] = target: human Purinergic Receptor P2Y, P2RY1 (gene 5028) (UniProt P47900); assay: NVS_GPCR_hPY2: NovaScreen (NVS) G Protein-Coupled Receptor Assay for human Purinergic Receptor P2Y (AID 2283281)
# human Purinergic Receptor P2Y, P2RY1 (gene 5028), sequence (P47900 whole entry, looked up): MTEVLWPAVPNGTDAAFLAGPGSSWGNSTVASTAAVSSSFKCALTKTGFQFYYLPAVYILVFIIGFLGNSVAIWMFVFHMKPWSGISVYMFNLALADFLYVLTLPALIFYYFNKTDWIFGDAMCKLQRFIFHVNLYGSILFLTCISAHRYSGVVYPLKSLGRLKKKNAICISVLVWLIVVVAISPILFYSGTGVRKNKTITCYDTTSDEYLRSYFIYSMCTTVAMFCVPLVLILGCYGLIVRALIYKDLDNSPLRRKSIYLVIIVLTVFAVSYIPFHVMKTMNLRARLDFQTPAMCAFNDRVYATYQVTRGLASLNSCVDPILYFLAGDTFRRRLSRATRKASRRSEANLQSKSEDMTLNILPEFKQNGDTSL
# Summary of the method: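 Filtration scintillation readout of radioligand displacement on U937 extract, measured 1 h post-dosing. Single 25 uM duplicate screen, then singleton concentration series to 50 uM for chemicals passing threshold; DMSO as baseline.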
# [6] = target: human Thromboxane A2 Receptor (TXA2), TBXA2R (gene 6915) (UniProt P21731); assay: NVS_GPCR_hTXA2: NovaScreen (NVS) G Protein-Coupled Receptor Assay for human Thromboxane A2 Receptor (TXA2) (AID 2283282);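 note: actives reduce bound radioligand signal relative to DMSO baseline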
# human Thromboxane A2 Receptor (TXA2), TBXA2R (gene 6915), sequence (P21731 whole entry, looked up): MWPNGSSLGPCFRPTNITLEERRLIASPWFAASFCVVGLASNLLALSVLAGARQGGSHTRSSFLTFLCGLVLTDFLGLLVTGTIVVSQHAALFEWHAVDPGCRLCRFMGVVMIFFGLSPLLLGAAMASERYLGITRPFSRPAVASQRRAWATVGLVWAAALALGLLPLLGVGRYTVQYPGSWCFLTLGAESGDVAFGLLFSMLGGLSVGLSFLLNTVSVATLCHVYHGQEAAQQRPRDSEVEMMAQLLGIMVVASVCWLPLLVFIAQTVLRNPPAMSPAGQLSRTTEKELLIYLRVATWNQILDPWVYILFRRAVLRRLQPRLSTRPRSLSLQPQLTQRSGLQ
# Summary of the method: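 Screening ran at 25 uM in duplicate, with concentration series for confirmed actives. Each test measures radioligand binding to human platelet protein after 1 h, cell-free, using filter-based scintillation detection of signal loss relative to DMSO.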
# [7] = target: rat Serotonin, 5-Hydroxytryptamine Receptor 1 (5HT1), Non-Selective Binding, Htr1a (gene 24473) (UniProt P19327); assay: NVS_GPCR_r5HT1_NonSelective: NovaScreen (NVS) G Protein-Coupled Receptor Assay for rat Serotonin, 5-Hydroxytryptamine Receptor 1 (5HT1), Non-Selective Binding (AID 2283286)
# rat Serotonin, 5-Hydroxytryptamine Receptor 1 (5HT1), Non-Selective Binding, Htr1a (gene 24473), sequence (P19327 whole entry, looked up): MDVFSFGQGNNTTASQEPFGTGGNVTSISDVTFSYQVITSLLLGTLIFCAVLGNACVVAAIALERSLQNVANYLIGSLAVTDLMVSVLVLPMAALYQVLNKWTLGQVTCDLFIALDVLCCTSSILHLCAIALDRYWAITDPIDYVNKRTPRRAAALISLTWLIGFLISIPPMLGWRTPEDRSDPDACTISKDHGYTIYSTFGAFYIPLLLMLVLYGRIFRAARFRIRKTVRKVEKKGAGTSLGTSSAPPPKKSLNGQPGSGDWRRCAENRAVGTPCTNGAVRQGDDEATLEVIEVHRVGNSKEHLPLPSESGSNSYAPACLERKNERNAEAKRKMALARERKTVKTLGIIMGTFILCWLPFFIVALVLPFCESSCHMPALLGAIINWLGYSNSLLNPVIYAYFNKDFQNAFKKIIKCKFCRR
# Summary of the method: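 Binding of a radioligand to rat cortex membranes is read by filtration and scintillation counting after 1 h. Compounds were screened at 25 uM in duplicate. Actives were then titrated to a top of 50 uM. DMSO is the baseline.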
# [8] = target: human Orphanin, Opioid Related Nociceptin Receptor 1 (ORL1), OPRL1 (gene 4987) (UniProt P41146); assay: NVS_GPCR_hORL1: NovaScreen (NVS) G Protein-Coupled Receptor Assay for human Orphanin, Opioid Related Nociceptin Receptor 1 (ORL1) (AID 2283283)
# human Orphanin, Opioid Related Nociceptin Receptor 1 (ORL1), OPRL1 (gene 4987), sequence (P41146 whole entry, looked up): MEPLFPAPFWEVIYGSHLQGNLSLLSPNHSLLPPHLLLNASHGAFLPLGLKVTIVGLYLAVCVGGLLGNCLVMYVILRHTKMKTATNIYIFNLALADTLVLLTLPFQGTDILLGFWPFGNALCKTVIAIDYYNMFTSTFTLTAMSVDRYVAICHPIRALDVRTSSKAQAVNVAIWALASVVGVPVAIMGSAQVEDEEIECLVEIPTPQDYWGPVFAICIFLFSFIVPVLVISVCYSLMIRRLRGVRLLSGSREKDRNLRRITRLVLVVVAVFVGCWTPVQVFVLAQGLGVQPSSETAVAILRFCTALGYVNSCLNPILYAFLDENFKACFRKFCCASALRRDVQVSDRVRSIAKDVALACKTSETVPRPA
# Summary of the method: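 Cell-free binding using HEK293-derived receptor protein: radioligand displacement measured by filter scintillation 1 hour after dosing. Primary testing at 25 uM in duplicate, followed by singleton concentration series up to 50 uM; DMSO served as negative control.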
# [9] = target: human Vasopressin 1A Receptor (V1A), AVPR1A (gene 552) (UniProt P37288); assay: NVS_GPCR_hV1A: NovaScreen (NVS) G Protein-Coupled Receptor Assay for human Vasopressin 1A Receptor (V1A) (AID 2283284)
# human Vasopressin 1A Receptor (V1A), AVPR1A (gene 552), sequence (P37288 whole entry, looked up): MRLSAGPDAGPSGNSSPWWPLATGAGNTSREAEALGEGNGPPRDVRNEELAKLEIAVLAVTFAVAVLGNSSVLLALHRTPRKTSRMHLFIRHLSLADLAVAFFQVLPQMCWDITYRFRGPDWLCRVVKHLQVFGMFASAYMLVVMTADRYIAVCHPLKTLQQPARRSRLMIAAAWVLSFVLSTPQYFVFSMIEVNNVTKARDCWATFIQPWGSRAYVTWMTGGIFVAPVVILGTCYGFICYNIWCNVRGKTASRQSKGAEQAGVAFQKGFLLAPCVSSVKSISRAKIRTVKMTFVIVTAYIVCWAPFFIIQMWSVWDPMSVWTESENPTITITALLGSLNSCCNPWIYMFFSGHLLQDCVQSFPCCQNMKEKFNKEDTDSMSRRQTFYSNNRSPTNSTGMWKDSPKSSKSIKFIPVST
# Summary of the method: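 Single-concentration duplicate screen at 25 uM, with concentration-response follow-up (top 50 uM) for actives. The assay measured displacement of a radioligand from human platelet-derived receptor after 1.5 h, detected by filtration and scintillation counting.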
# [10] = test system: 5-hydroxytryptamine receptor 2C (pig); assay: NVS_GPCR_p5HT2C: NovaScreen (NVS) G Protein-Coupled Receptor Assay for pig Serotonin, 5-Hydroxytryptamine Receptor 2C (5HT2C) (AID 2283288)
# Summary of the method: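 Radioligand displacement on membranes from pig choroid plexus, detected by filter scintillation counting after 1 h. Tested first at a single 25 uM in duplicate, then in concentration-response for actives; DMSO served as baseline.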
smiles,measurement,setting,value
ClC1C(Cl)C(Cl)C(Cl)C(Cl)C1Cl (stereo unspecified),outcome,[1],inactive
CCOCN(C(=O)CCl)c1c(C)cccc1CC,AC50,[2],15.2 µM (active)
Oc1cc(Cl)ccc1Oc1ccc(Cl)cc1Cl,AC50,[3],25.5 µM (active) and 38.4 µM (active)
same,outcome,[3],inactive
same,AC50,[4],19.9 µM (active) and 7.86 µM (active) and 15.6 µM (active)
same,outcome,[4],inactive
O=S(=O)(O)C(F)(F)C(F)(F)C(F)(F)C(F)(F)C(F)(F)C(F)(F)C(F)(F)C(F)(F)F,AC50,[5],15.8 µM (active)
same,AC50,[6],15.8 µM (active) [middle of 4 runs]
same,outcome,[6],inactive
same,outcome,[2],inactive
Cc1cc(C)nc(NC(=O)NS(=O)(=O)c2ccccc2C(=O)OC2COC2)n1,outcome,[2],inactive
CCOc1nc(NC)nc(NC(=O)NS(=O)(=O)c2ccccc2C(=O)OC)n1,outcome,[2],inactive
O=C(O)C(F)(F)C(F)(F)C(F)(F)C(F)(F)C(F)(F)C(F)(F)C(F)(F)F,AC50,[6],9.44 µM (active)
same,outcome,[6],inactive
CCS(=O)(=O)c1cccnc1S(=O)(=O)NC(=O)Nc1nc(OC)cc(OC)n1,outcome,[2],inactive
CC(C)(C)C(O)C(Oc1ccc(Cl)cc1)n1cncn1 (stereo unspecified),outcome,[5],inactive
[2H]C1([2H])[n+]2ccccc2-c2cccc[n+]2C1([2H])[2H],outcome,[2],inactive
CCCN(CCOc1c(Cl)cc(Cl)cc1Cl)C(=O)n1ccnc1,AC50,[3],10.5 µM (active)
same,AC50,[4],10.5 µM (active)
CC(C)OC(=O)Nc1cccc(Cl)c1,AC50,[3],15.7 µM (active)
same,outcome,[1],inactive
COP(=S)(OC)Oc1ccc([N+](=O)[O-])cc1,outcome,[7],inactive
O=C(Nc1ccccc1)Nc1cnns1,outcome,[2],inactive
COP(=O)(OC)OC=C(Cl)Cl,outcome,[2],inactive
O=C(O)CCCOc1ccc(Cl)cc1Cl,AC50,[2],15.8 µM (active)
Oc1ccc(Cl)cc1Cc1ccccc1,AC50,[6],7.86 µM (active) and 5.43 µM (active)
same,outcome,[6],inactive
same,AC50,[8],25.2 µM (active) and 47 µM (active)
same,outcome,[9],inactive
same,AC50,[3],25.2 µM (active) [middle of 5 runs]
same,AC50,[10],12.6 µM (active) [middle of 4 runs]
same,AC50,[4],16.5 µM (active) [middle of 6 runs]
same,outcome,[4],inactive
CC(C)(C)C(O)/C(=C\c1ccc(Cl)cc1Cl)n1cncn1 (stereo unspecified),outcome,[4],inactive
CC[C@H](C)[C@H]1O[C@]2(C=C[C@@H]1C)C[C@@H]1C[C@@H](C/C=C(\C)[C@@H](O[C@H]3C[C@H](OC)[C@@H](O[C@H]4C[C@H](OC)[C@@H](O)[C@H](C)O4)[C@H](C)O3)[C@@H](C)/C=C/C=C3\CO[C@@H]4[C@H](O)C(C)=C[C@@H](C(=O)O1)[C@]34O)O2 (tested in a mixture with another compound),AC50,[4],9.27 µM (active)
O=C1c2ccccc2C(=O)N1SC(Cl)(Cl)Cl,AC50,[4],6.04 µM (active)
